Active and inactive are the calls of the source. How the source made its calls: active means hit-call score of the fitted dose curve at least 0.9, where 1 is the maximum; inactive means score below 0.9.

A short description of this experiment: CCTE_Padilla_ZF_Score.General: CCTE's 144 Hour Post-fertilization zebrafish Assay Score for General Malformation, Padilla Lab (AID 2284411). The method in brief: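 Wild-type zebrafish embryos were plated singly at 6-8 hpf in 10% Hanks' and exposed in sealed wells at 26C until rinsed on 5 dpf. At 6 dpf two blinded assessors scored mortality, hatching and malformations by stereomicroscopy; gain-of-signal versus DMSO.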
`CCCCC(CC)COC(=O)c1ccccc1O` (centres undefined): the compound was called inactive. Regarding `CCCCCCCCCCc1ccccc1`, the outcome was inactive. As for `O=Nc1ccc(O)cc1`, the outcome was inactive. For `CCCCCCCCCCCCCCCC[N+](C)(C)CC`, the outcome was inactive. The same measure, in the same setting: the value for `CCCCC/C=C\C/C=C\CCCCCCCC(=O)OC` was “inactive”.

On to `FC(F)=C(F)OC(F)(F)C(F)(F)C(F)(F)F`, for which the outcome was inactive. The same measure, in the same setting: the value for `c1ccc2c(c1)ccc1cc3c(ccc4ccccc43)cc12` was “inactive”. As to `C=CCOCC(O)CCl` (centres undefined), the compound was called inactive. Still for that read-out and setting: the result for `CCCCCCCCc1ccc(Nc2ccc(CCCCCCCC)cc2)cc1` reads “inactive”.

Consider `S=C(NC1CCCCC1)NC1CCCCC1`, for which the AC50 was 25.5 µM (active). Regarding `COCc1c(C(C)C)nc(C(C)C)c(/C=C/[C@@H](O)C[C@@H](O)CC(=O)O)c1-c1ccc(F)cc1`, the result was inactive. With `CCOC(F)(F)C(F)(F)C(F)(F)C(F)(F)F`, the call was inactive. The same measure, in the same setting: the value for `CC=CC(F)(F)C(F)(F)C(F)(F)F` was “inactive”. In the case of `C#CC1(O)CC[C@H]2[C@@H]3CCC4=CCCC[C@@H]4[C@H]3CC[C@@]21C` (some centres undefined), the AC50 is 2.31 µM (active).

Source of the values: PubChem BioAssay (EPA / NIEHS).
